From PubChem
Vif-APOBEC3F blk: qHTS for Inhibitors of Vif-A3F Interactions: qHTS | HeLa A3F-eYFP + Vif (tagged APOBEC3F with the HIV-1 protein that degrades it), YFP fluorescence increase | Potency, µM (titrated, usually from 46.1 µM), for inactives: top-dose activity, negative = active | 390,000 compounds, 0.2% hits | AID 602313, 2012; further: potency means the concentration at half of the fitted maximal effect; % of control where 0% means no effect; nearly all actives have a fitted effect of over 65% in size
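HeLa cells stably expressing Vif plus C-terminally eYFP-tagged A3F were seeded, incubated overnight at 37 deg C, dosed with compound, incubated overnight again at 37 deg C. Yellow fluorescence (Ex 488/Em 500-530) reported blocked Vif-mediated A3F-eYFP degradation.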
Glioma ERSR ind: qHTS for Inducers of the Endoplasmic Reticulum Stress Response (ERSR) in Human Glioma: qHTS; Potency, µM, without a hit: at the top dose activation, hits mostly activators; U87-MG GRP78 promoter luciferase reporter, 16 h; 420,000 compounds, 0.02% hits; further: potency means the concentration at half of the fitted maximal effect; series mostly up to about 76 µM; % of control where 0% means no effect; nearly all actives have a fitted effect of over 35% in size
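ERSR induction read as luciferase luminescence (Bright-Glo, 10 min at room temperature) in stably transfected human U87-MG glioma cells exposed to compounds for 16 h, using GRP78 as sensor.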
PINK1 modulator: A Quantitative High throughput Screen to Identify Chemical Modulators of PINK1 Expression; 410,000 compounds, 0.2% hits; Potency, µM (highest dose often 76.6 µM), for inactives: top-dose activation (PINK1 increase), actives largely listed as activators; PINK1 immunofluorescence, high-content cytometry, 24 h; active means well fitted activation curve with a large enough effect; inconclusive means small, poorly fitted or top-dose-only effect; cell line not stated here; further: potency means the concentration at half of the fitted maximal effect; % of control where 0% means no effect; nearly all actives have a fitted effect of over 65% in size
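Compound titrations (5 concentrations, 24 h) on a stable cell line; DMSO and CCCP controls. Endpoint: fixed-cell PINK1 immunofluorescence with mitochondrial, cell and nuclear markers, scanned by microplate cytometer.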
LDHA block: qHTS assay for inhibitors of human lactate dehydrogenase. L-lactate dehydrogenase A chain (Homo sapiens), P00338. purified LDHA, NADH/diaphorase-resazurin fluorescence; hits give low values. activity change, % (values are at about 110 or 230 µM). 480,000 compounds, 0.15% hits. AID 1347041, 2019; in the data active means activity change below about -30%; inconclusive means mostly about -25% to -30%;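 further: plate controls were DMSO wells for no effect and wells without enzyme for full effect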
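Remaining NADH was detected by diaphorase (0.133 mg/mL) converting 37 µM resazurin to fluorescent resorufin, read at 0 and 20 minutes. The preceding 5-minute room-temperature reaction used 2 nM LDHA, 0.2 mM sodium pyruvate and 0.06 mM NADH at pH 7.4.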
pAkt inh: HTS Assay for Inhibitors of Akt Phophorylation: Primary Screen; Neuro2A IGF-stimulated pAkt S473 HTRF, 20 min; hits give low values; activity change, % for hits at 50 µM; 360,000 compounds, 0.32% hits; AID 651550, 2012; in the data active means activity change below about -80%; inconclusive means mostly about -51% to -80%; further: on the % scale 0 is the no-effect control and ±100 the full control effect
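Single-point screen (50 µM final compound) in Neuro2A cells stimulated 20 min with 6 nM IGF at 37 deg C. After lysis, Ser473-phosphorylated Akt read by HTRF (ex 330 nm, em 615/665 nm) as the 665/615 ratio.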
Vif-A3G inh: qHTS for Inhibitors of Vif-A3G Interactions: qHTS. 410,000 compounds, 0.076% hits. HeLa A3G-eYFP + Vif (tagged APOBEC3G with the HIV-1 protein that degrades it), YFP fluorescence, overnight. Potency, µM (top dose mostly 46.1 µM), without a hit: top-dose activity, negative = active, usual class: inhibitors. DNA dC->dU-editing enzyme APOBEC-3G (Homo sapiens), Q9HC16; further: potency means the concentration at half of the fitted maximal effect; on the % scale 0 is the no-effect control and ±100 the full control effect; nearly all actives have a fitted effect of over 60% in size
Target sequence (Q9HC16 whole entry, looked up): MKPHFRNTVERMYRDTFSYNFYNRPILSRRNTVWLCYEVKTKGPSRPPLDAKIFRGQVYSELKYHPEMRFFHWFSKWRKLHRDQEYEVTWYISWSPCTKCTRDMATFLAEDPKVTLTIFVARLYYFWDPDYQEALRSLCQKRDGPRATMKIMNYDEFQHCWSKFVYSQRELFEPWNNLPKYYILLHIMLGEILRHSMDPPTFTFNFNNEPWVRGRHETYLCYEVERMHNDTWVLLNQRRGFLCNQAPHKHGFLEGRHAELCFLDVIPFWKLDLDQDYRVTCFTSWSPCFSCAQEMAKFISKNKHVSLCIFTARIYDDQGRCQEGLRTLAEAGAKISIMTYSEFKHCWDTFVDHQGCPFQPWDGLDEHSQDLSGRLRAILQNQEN
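HeLa cells stably expressing Vif and C-terminally eYFP-tagged A3G, seeded overnight at 37 deg C, then exposed to compound by pintool overnight at 37 deg C. Rise in yellow fluorescence (Ex 488/Em 500-530, Acumen) marks blocked Vif-driven A3G degradation.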
The depositor's hits bear a star; i = inactive; ? = inconclusive; . = no result shown; ! = a repeat was not active; [ ] = dose if it differs, or a comment. Most compounds without a hit are left out; they make up all but 0.74% or so of the library. Unless noted, the call rests on the fitted dose curve; in most records, active means well fitted curve in the direction sought with a large enough effect; inconclusive means small, poorly fitted or top-dose-only effect, or another doubt; inactive means no such curve, though single readings can be large; an effect the other way counts as inactive or inconclusive.

SMILES	Vif-APOBEC3F blk	Glioma ERSR ind	PINK1 modulator	LDHA block	pAkt inh	Vif-A3G inh
COc1ccc(Cl)cc1S(=O)(=O)NC1CC(C)(C)NC(C)(C)C1	1.8%	-1.3%	0.5%	-3.9	i	-4.7%
CCOCCOc1nc2c(c(=O)n(C)c(=O)n2C)n1Cc1cccc2ccccc12	.	.	.	2.3	.	.
O=C(COc1ccc(Cl)cc1)Nc1ncc([N+](=O)[O-])s1	5.2%	-10.3%	15.8µM*	9.8	i	2.8%
O=C(c1nc2nc(-c3ccco3)cc(C(F)(F)F)n2n1)N1CCOCC1	.	.	.	2.3	.	.
CCOC(=O)c1sc(NC(=O)CSc2n[nH]c(-c3ccccc3)n2)c(C#N)c1C	-0.9%	-2.3%	15.8µM*	2.6	i	-0.7%
Cc1ccc(C(=O)CSc2nnc(-c3ccco3)n2Cc2ccccc2)cc1	8.6%	?	-2.0%	-7.1	-108.9%*	-1.0%
CCOC(=O)N1CCN(S(=O)(=O)c2ccc(C(=O)Nc3sc4c(c3C(N)=O)CCN(CC)C4)cc2)CC1	?	-15.8%	-2.3%	0.5	i	?
CCNc1ccc(S(=O)(=O)N(C)C)cc1[N+](=O)[O-]	-6.4%	-3.1%	3.8%	-37.1*	i	-1.8%
CCOC(=O)c1c(-c2ccc(OC)cc2)csc1/N=C/C1=C(O)CCCC1=O	22.4µM*	-13.2%	?	15.4	i	22.4µM*
CC(=O)Nc1sc2c(c1-c1nc3ccccc3s1)CCN(C(C)C)C2	11.2µM*	-7.5%	-2.1%	2.8	i	11.2µM*
NCCCC[C@H]1NC(=O)[C@H](CCC(=O)O)NC(=O)c2cc([N+](=O)[O-])cc(I)c2OCC[C@@H](C(N)=O)NC1=O	-2.1%	-2.1%	-0.3%	-39.7*	i	0.4%
CC(=O)Nc1ccc(S(=O)(=O)N2CCCc3ccccc32)cc1	-3.8%	-5.1%	3.16µM*	2.1	i	?
CCc1nc2ccccc2n(CCOCCn2c(=O)c(CC)nc3ccccc32)c1=O	-6.6%	-3.8%	10µM*	-5.9	i	-3.8%
O=C(O)c1cccc(-n2cccc2/C=C2/NC(=O)N(c3cccc(Cl)c3)C2=O)c1	-0.7%	-1.9%	-0.9%	-30.1*!	i	-5.3%
CNc1cc([N+](=O)[O-])ccc1N/C=C/C(=O)c1ccc2c(c1)OCO2	?	1.9%	14.1µM*	3.9	i	1.8%
Cc1occc(=O)c1OCc1noc(C(=O)NCc2cccc(Cl)c2)n1	.	.	.	1.5	.	.
Cc1cc(C)n(S(=O)(=O)c2cc(Cl)ccc2Cl)n1	0.0%	-4.1%	3.6%	-5.3	-120.9%*	0.1%
O=C(N/N=C\C=C\c1ccc([N+](=O)[O-])o1)c1cccs1	?	2.6%	-0.2%	-30.1*	i	10µM*
CCC1(C)Cc2c(sc3nnn(CC(=O)Nc4cccc5ccccc45)c(=O)c23)CO1 (stereo not drawn)	-2.5%	-4.2%	?	-3.2	i	-10.6%
Cc1ccc(NC(=O)Cn2c(-c3nonc3N)nc3ccccc32)cc1C	2.3%	-2.1%	1.2%	-2.4	.	-3.6%
O=P(O)(CCc1ccccc1)C(O)c1ccccc1 (stereo not drawn)	-8.6%	-2.6%	-1.8%	-0.9	i	-1.1%
CCn1c(O)c(/C=N/N=C/c2ccc(OC)cc2)c2cc(C3=NNC(=O)CC3)ccc21	4.47µM*	0.9%	?	-8.7	i	?
CC(C)C(NC(=O)c1n[nH]c(=O)c2ccccc12)c1ccc(F)cc1 (stereo not drawn)	.	.	.	4.1	.	.
Cn1ncc(Br)c1C(=O)NC(=S)N1CCN(c2ccccn2)CC1	?	-2.1%	2.9%	1.5	i	-1.6%
O=C1c2ccsc2SCCN1Cc1ccc(Cl)cc1Cl	0.8%	-2.4%	0.6%	-0.5	-106.4%*	-5.5%
SMILES	Vif-APOBEC3F blk	Glioma ERSR ind	PINK1 modulator	LDHA block	pAkt inh	Vif-A3G inh
c1cc[n+](CCC[n+]2ccccc2)cc1	0.9%	1.0%	1.0%	-31.0*!	i	-1.7%
CCCCNc1c(-c2ccc(SC3CCCCC3)c(OC)c2)nc2ccc(C)cn12	-11.0%	-3.1%	25.1µM*	5.2	i	-2.9%
COc1cccc(C2OCC(C)(C)n3c(-c4ccccc4)c4c(=O)n(C)c(=O)n(C)c4c32)c1O (stereo not drawn)	.	.	.	21.6	.	.
CCOC(=O)N1CCC(Nc2nc3ccccc3n3nnnc23)CC1	10µM*	0.8%	1.6%	-1.3	i	-8.4%
Oc1ccc(CNc2ccccc2F)c2cccnc12	0.0%	-0.8%	28.2µM*	-4.5	i	-9.0%
CC(=O)Nc1ccc(S(=O)(=O)Nc2cc(C)cn(Cc3ccccc3)c2=O)cc1	22.4µM*	-4.0%	19.9%	26.6	i	-13.6%
O=C(Nc1sc2c(c1C(=O)O)CCCC2)c1cccs1	-8.9%	7.1%	.	0.0	.	-4.2%
Cc1ccc(Nc2nc(CN3CCN(S(=O)(=O)c4cc(C)ccc4C)CC3)cs2)cc1	.	.	.	11.9	.	.
CS(=O)(=O)Oc1cc2oc(=O)c3c(c2cc1Cl)CCCC3	.	.	.	-0.7	.	.
Cc1ccccc1OCC(=O)N/N=C/c1ccc([N+](=O)[O-])o1	5.7%	-1.7%	?	2.3	i	-10.1%
Cn1c(CSc2ncccn2)nnc1SCC(=O)N1CCCc2ccccc21	0.0%	-3.9%	-9.7%[38.3 µM]	-4.9	i	1.8%
Cc1cc(C(=O)COC(=O)c2cccs2)c(C)n1Cc1ccco1	.	.	.	-33.3*	.	.
Cc1cc2cc(C#N)c(SCC(=O)Nc3nonc3C)nc2cc1C	10µM*	1.4%	?	-6.6	i	?
CN(C(=O)COc1ccccc1F)c1c(N)n(Cc2ccccc2)c(=O)[nH]c1=O	.	.	.	-0.6	.	.
CCC(C)Sc1ccc(-c2nc3ccc(C)cn3c2NCc2ccccc2)cc1OC (stereo not drawn)	-3.3%	-4.6%	15.8µM*	1.2	i	-1.0%
CC(C)C(=O)Nc1ccc(Br)cc1Br	.	.	.	-14.6	.	.
COc1cc(OC)c(C2=CCN(C(=O)c3ccc(OCc4noc(C)n4)cc3)CC2)c(OC)c1	.	.	.	0.0	.	.
C=CCNS(=O)(=O)c1cccs1	.	.	.	-0.3	.	.
Fc1ccc(CNCc2cccc(Oc3ccccc3)c2)cc1	.	.	.	3.8	.	.
CC1(CCC#N)N=C(SCCC#N)N(c2ccccc2)C1=O (stereo not drawn)	-3.2%	0.0%	-1.1%	-9.2	-117.3%*	-0.2%
